Measured values from PubChem BioAssay AID1053125 (Broad Institute, 2014).
Results with a measured potency or affinity are listed apart. Activity calls are given as the source filed them.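 How the source made its calls: active means viability loss whose fitted half-maximal concentration is at most twice the top valid tested dose; inconclusive means flat curve with 30 to 70% loss, or poor fit; inactive means the rest.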

Test: viability loss in HepG2 liver cells – cell-based, ATP luminescence, cherry-pick, set 6, cytotoxicity control, dose response (AID 1053125);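 further: negative values mean loss of viability signal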
Conditions: ATP luminescence (CellTiter-Glo), 72 h; series mostly up to 26 µM

Question: For `CCOC(=O)c1cc(-c2ccccc2)sc1NC(=O)CSc1nnc(N)s1`, which outcome is on record?
Answer: Its outcome is “inactive”.

Question: For `O=C(O)c1ccc(-c2ccc(/C=C3\NC(=O)N(Cc4ccc(Cl)cc4)C3=O)o2)cc1`, which outcome is on record?
Answer: Its outcome is “inactive”.

Question: Which outcome does the source give for `COC(=O)C1=CN(C)C=C(C(=O)OC)C1c1ccccc1Cl` here?
Answer: Its outcome is “inactive”.

Question: For `N=c1oc2cc(O)ccc2cc1C(=O)Nc1nc2ccccc2s1`, which outcome is on record?
Answer: The outcome was “inactive”.

Question: With `Cc1noc(C)c1-c1ccc(C(=O)NCCc2ccccc2)c2occc12` as the compound, how does the outcome read?
Answer: Its outcome is “inactive”.

Question: Which outcome does the source give for `[O-]/[N+](=C/c1ccccc1)c1ccccc1` here?
Answer: Its outcome is “inactive”.

Question: With `O=C(CCc1c[nH]c2ccccc12)OCC(=O)c1ccccc1` as the compound, how does the outcome read?
Answer: Its outcome is “inactive”.

Question: Which outcome does the source give for `CCN(CC)c1ccc2c(C)c(Cl)c(=O)oc2c1` here?
Answer: Its outcome is “inactive”.

Question: With `Cc1cc(-n2c(=O)c(C#N)cc3c(=O)n4cccc(C)c4nc32)no1` as the compound, how does the outcome read?
Answer: Its outcome is “inactive”.

Question: With `COCCNC(=S)N/N=C/c1ccc(-c2ccc([N+](=O)[O-])cc2)o1` as the compound, how does the outcome read?
Answer: Its outcome is “inactive”.

Question: Which outcome does the source give for `CCCn1c(=N)c(S(=O)(=O)c2ccccc2)cc2c(=O)n3ccccc3nc21` here?
Answer: Its outcome is “inactive”.

Question: Which outcome does the source give for `O=c1c2ccccc2n(CC(O)CN2CCCCC2)c2ccccc12` (stereo not given) here?
Answer: Its outcome is “inactive”.

Question: Which outcome does the source give for `N=c1oc2cc(O)ccc2cc1C(=O)Nc1ccc(Br)cc1` here?
Answer: Its outcome is “inactive”.

Question: Which outcome does the source give for `Cn1c2ccccc2c(=O)c2ccc(F)cc21` here?
Answer: The outcome was “inactive”.

Question: With `CCN(c1ccccc1)S(=O)(=O)c1ccc(OC)c(NC(=O)CN(C)C)c1` as the compound, how does the outcome read?
Answer: Its outcome is “inactive”.

Question: With `CSc1ccc(Cn2c(C)c(C(=O)NCCC#N)sc2=O)cc1` as the compound, how does the outcome read?
Answer: Its outcome is “inactive”.

Question: Which outcome does the source give for `COCCCOc1cc(NCc2ccccc2)c2ncn(C(C)C)c2c1` here?
Answer: The outcome was “inactive”.

Question: With `CCN(CC)c1ccc2cc(C#N)c(=O)oc2c1` as the compound, how does the outcome read?
Answer: Its outcome is “inactive”.

Question: Which outcome does the source give for `O=C(Nc1ccc(-c2ccco2)cc1)C1CCCN(Cc2ccco2)C1` (stereo not given) here?
Answer: The outcome was “inactive”.

Question: For `CC1CCN(C(=O)COc2cccc3c2CCN(Cc2ccccc2)C3=O)CC1`, which outcome is on record?
Answer: Its outcome is “inactive”.

Question: For `CCC(=O)N1C(C(=O)NCc2ccc(OC)cc2)CSC1c1ccc(OC)cc1` (stereo not given), which outcome is on record?
Answer: Its outcome is “inactive”.

Question: With `CNC(=O)c1ccc(NC(=O)c2cccc(C(F)(F)F)c2)cc1` as the compound, how does the outcome read?
Answer: The outcome was “inactive”.

Question: With `CCN(CC)CCNC(=O)c1sc2nc(-c3ccccc3)cn2c1C` as the compound, how does the outcome read?
Answer: The outcome was “inactive”.

Question: Which outcome does the source give for `CCN(CC)Cc1c(O)c(Cl)cc2c(C)cc(=O)oc12` here?
Answer: Its outcome is “inactive”.

Question: Which outcome does the source give for `COc1cc(C2C3=C(CC(C)(C)CC3=O)N(C)C3=C2C(=O)CC(C)(C)C3)cc(Br)c1O` here?
Answer: The outcome was “inactive”.

Question: With `Cn1nc(-c2ccc(Cl)cc2)c2cc(C(=O)N3CCN(c4ccccc4)CC3)sc21` as the compound, how does the outcome read?
Answer: Its outcome is “inactive”.

Question: With `CC(=O)c1cc2ccc(O)cc2oc1=O` as the compound, how does the outcome read?
Answer: Its outcome is “inactive”.

Question: With `CCN(CC)CCN1C2=C(C(=O)CC(C)(C)C2)C(c2cccc(F)c2)C2=C1CC(C)(C)CC2=O` as the compound, how does the outcome read?
Answer: Its outcome is “inactive”.

Question: Which outcome does the source give for `COc1ccc(Cn2nnnc2C(CC(C)C)N2CCC(C(N)=O)CC2)cc1` (stereo not given) here?
Answer: Its outcome is “inactive”.

Question: Which outcome does the source give for `CCOc1ccccc1N=c1oc2cc(O)ccc2cc1C(=O)NCC1CCCO1` (stereo not given) here?
Answer: Its outcome is “inactive”.

Question: For `Cn1cnc(S(=O)(=O)Nc2ccc(OC(F)(F)F)cc2)c1`, which outcome is on record?
Answer: Its outcome is “inactive”.

Question: For `Cc1nc(CCNC(=O)Cc2ccc(Cl)cc2)cs1`, which outcome is on record?
Answer: Its outcome is “inactive”.

Question: With `N#C/C(=C\c1ccco1)C(=O)Nc1cccc2ncccc12` as the compound, how does the outcome read?
Answer: The outcome was “inactive”.

Question: For `C=CCn1c(=N)c(C#N)cc2c(=O)n3ccccc3nc21`, which outcome is on record?
Answer: The outcome was “inactive”.

Question: With `O=c1[nH]c(=O)c2nc(-c3ccc(Cl)cc3)cnc2[nH]1` as the compound, how does the outcome read?
Answer: Its outcome is “inactive”.
